Several values for one entry are separate records, joined by “and”; a condition that tells them apart may be missing. Identical values can stand only once. Results filed as inconclusive are left out. Entries that show only a call come without a potency. More than one record can exist for a structure, and the calls need not agree. Activity calls are given as the source filed them. Calls follow the shape of the dose curve; as a rule, active = well fitted inhibition curve with a large enough effect in the repeat runs; inconclusive = weak or mixed curves; inactive = no such curve, though single readings can be large or run the other way.
Potency is read from the fitted curve at half-maximal effect.

Sequence of Cytochrome P450 2C19 (Homo sapiens) (P33261 whole entry, looked up): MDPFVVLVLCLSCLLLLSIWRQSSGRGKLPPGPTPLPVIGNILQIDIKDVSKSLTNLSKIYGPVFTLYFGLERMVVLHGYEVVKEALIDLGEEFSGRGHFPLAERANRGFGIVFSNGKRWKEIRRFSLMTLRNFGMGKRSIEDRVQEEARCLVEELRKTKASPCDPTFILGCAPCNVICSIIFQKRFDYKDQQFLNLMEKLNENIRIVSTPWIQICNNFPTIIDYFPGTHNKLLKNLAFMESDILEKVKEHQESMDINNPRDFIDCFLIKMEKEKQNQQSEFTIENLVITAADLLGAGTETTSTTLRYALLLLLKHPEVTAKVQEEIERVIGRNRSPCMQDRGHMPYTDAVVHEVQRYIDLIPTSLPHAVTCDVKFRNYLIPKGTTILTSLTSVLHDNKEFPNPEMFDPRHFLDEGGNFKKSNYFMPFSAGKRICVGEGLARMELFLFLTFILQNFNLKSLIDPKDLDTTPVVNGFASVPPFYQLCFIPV

The test addresses Cytochrome P450 2C19 (Homo sapiens) (UniProt P33261). Kind of test: Cytochrome P450 Family 2 Subfamily C Member 19 (CYP2C19) small molecule antagonists: luciferase reporter qHTS assay (AID 1671197). Also: nearly all actives have a fitted effect of over 65% in size. As to conditions: P450-Glo CYP2C19 enzyme, luciferin luminescence, 1 h; series mostly up to 115 µM. From the text:
National Center for Advancing Translational Sciences [NCATS]
U.S. Environmental Protection Agency [EPA]
National Institutes of Environmental Health Sciences [NIEHS]
National Toxicology Program [NTP]
U.S. Food and Drug Administration [FDA]
Cytochrome P450 (CYP) enzymes are membrane-bound hemeproteins that play a key role in metabolism of drugs and xenobiotics. Evaluation of the effect of chemicals on CYP isozymes is useful to minimize the adverse drug reactions and toxicities in drug development process. Tox21 chemicals were tested for their effect on CYP enzyme activities by using P450-Glo (TM) screening systems (Promega Corporation, Madison, WI). These systems provide a luminescent method containing proluciferin substrates and are converted to luciferin products by CYP isozymes. The luciferin products formed are detected with a luciferin detection reagent, and the amount of light produced is proportional to CYP activity. P450-Glo (TM) CYP2C19 screening system (Catalog. No. V9880) was used to detect the compounds that interfere in CYP2C19 activity. The positive control compound used for CYP2C19 assay is ketoconazole (Sigma-Aldrich, St. Louis, MO).
Tox21 Assay Protocol Summary:
Two ul of enzyme-substrate mix was dispensed into medium binding white/solid 1536-well plates (Greiner Bio-One North America Inc., Monroe, NC) using a BioRaptr Flying Reagent Dispenser (FRD, Beckman Coulter, Brea, CA). Compounds dissolved in DMSO and positive control (ketoconazole) were transferred to the assay plates at 23 nl using a Pintool station (Wako, San Diego, CA). The assay plates were incubated at room temperature for 10 min. Then 2 ul of NADPH regeneration solution was added to each well of the assay plates using an FRD and incubated at 37C for 1 h. The reaction was stopped by adding 4 ul of detection reagent using an FRD and after 20 min incubation at room temperature the luminescence signal was measured using a ViewLux plate reader (Perkin Elmer, Shelton, CT). Data were expressed as relative luminescence units.
On the technique in general: In a reporter assay the amount or activity of a reporter protein is the signal.
On to `Cc1cc(Cl)ccc1OCC(=O)O`, for which the Potency result is “inactive and 39.9 µM (active)”.

`Nc1ccccc1`: the Potency is 30.9 µM (active) and 36.3 µM (active) and inactive.

For `O=[N+]([O-])c1ccccc1O`, the Potency entry is “inactive”.

In the case of `CCCCn1cc[n+](C)c1C`, the Potency result is “inactive”.

For the compound `CCC[N+]1(C)CCCC1`, the Potency entry was “inactive”.

Take `CC[N+]1(C)CCCC1`: the Potency result is “inactive and 31.8 µM (active)”.

With `CCn1cc[n+](C)c1C`, the Potency result is “inactive”.

Consider `CCCC[n+]1cccc(C)c1`, for which the Potency result was “inactive”.

For the compound `C[C@]12CCC(=O)C=C1CC[C@@H]1[C@@H]2CC[C@]2(C)C(=O)CC[C@@H]12`, the Potency is 8.79 µM (active) and 39.9 µM (active) and 30.9 µM (active).

For `CCCCCCn1cc[n+](C)c1`, the Potency result was “inactive and 23.4 µM (active)”.

Turning to `O=C(O)CCl`, the Potency entry is “inactive”.

For the compound `CC(=O)[O][Hg][c]1ccccc1`, the Potency was 8.86 µM (active) and 8.94 µM (active) and 17.4 µM (active).

As for `COP(=O)(OC)OC=C(Cl)Cl`, the Potency entry is “inactive”.

As for `CCCC[N+]1(C)CCCCC1`, the Potency entry was “inactive”.

As for `CCC(=O)C(CC(C)N(C)C)(c1ccccc1)c1ccccc1` (stereo not given), the Potency entry was “inactive”.

As for `O=C(O)C(Cl)Cl`, the Potency entry was “inactive”.

As to `COCC(=O)N(c1c(C)cccc1C)C(C)C(=O)OC` (stereo not given), the Potency is 41 µM (active) and 39.8 µM (active) and inactive.

For the compound `CCNc1nc(Cl)nc(NCC)n1`, the Potency entry is “inactive”.

As to `CCCC[n+]1ccccc1`, the Potency result was “inactive”.

Consider `CCOP(=S)(OCC)Oc1ccc2c(C)c(Cl)c(=O)oc2c1`, for which the Potency was 321 nM (active) and 50.2 nM (active) and 3.89 µM (active).

Regarding `Cc1cc(Cl)ccc1N`, the Potency is 20.5 µM (active) and 31 µM (active) and 22.4 µM (active).

`CCCCCCCCCCCCOS(=O)(=O)O`: the Potency is 78.5 µM (active) and inactive.

Consider `CCC[N+]1(C)CCCCC1`, for which the Potency entry is “inactive”.

Turning to `CN(C)[C@@H]1C(=O)C(C(N)=O)=C(O)[C@@]2(O)C(=O)C3=C(O)c4c(O)cccc4[C@@](C)(O)[C@H]3[C@H](O)[C@@H]12`, the Potency entry is “inactive”.

`CCCn1cc[n+](C)c1`: the Potency entry was “inactive”.

In the case of `O=C(O)C(Cl)(Cl)Cl`, the Potency was 20 µM (active).

With `O=c1nc(O)n(Cl)c(=O)n1Cl`, the Potency result was “inactive”.

For `CCCC[n+]1ccccc1C`, the Potency entry is “inactive”.

On to `CC[n+]1ccccc1`, for which the Potency result is “inactive and 3.96 µM (active)”.

As to `CCCC[n+]1ccc(C)cc1`, the Potency result was “inactive”.

With `CCCCCCCCn1cc[n+](C)c1`, the Potency was 39.9 µM (active) and inactive.

Turning to `Oc1ccccc1-c1ccccc1`, the Potency is 39.9 µM (active) and 31.7 µM (active) and 23 µM (active).

Regarding `CCCCCCCCCCCC(=O)O`, the Potency is 79.9 µM (active) and inactive.

As for `COc1ccc(N)cc1`, the Potency is 39.9 µM (active) [middle of 4 runs].

As to `CC(Cl)(Cl)C(=O)O`, the Potency result was “inactive”.

With `Nc1ccc(-c2ccc(N)cc2)cc1`, the Potency was 8.83 µM (active) and 39.6 µM (active) and 35.6 µM (active).

As to `O=C(O)COc1ccc(Cl)cc1Cl`, the Potency was 70.7 µM (active) and inactive.

Take `CCCCCCCCCCn1cc[n+](C)c1`: the Potency was 40.3 µM (active) and 3.26 µM (active) and inactive.

In the case of `C[N+](C)(C)Cc1ccccc1`, the Potency was 31.6 µM (active) and inactive.

`CNC`: the Potency entry was “inactive”.

The record behind these values is PubChem BioAssay (Tox21).
